Target: T1, ETS1 (UniProt P14921)
T1 sequence: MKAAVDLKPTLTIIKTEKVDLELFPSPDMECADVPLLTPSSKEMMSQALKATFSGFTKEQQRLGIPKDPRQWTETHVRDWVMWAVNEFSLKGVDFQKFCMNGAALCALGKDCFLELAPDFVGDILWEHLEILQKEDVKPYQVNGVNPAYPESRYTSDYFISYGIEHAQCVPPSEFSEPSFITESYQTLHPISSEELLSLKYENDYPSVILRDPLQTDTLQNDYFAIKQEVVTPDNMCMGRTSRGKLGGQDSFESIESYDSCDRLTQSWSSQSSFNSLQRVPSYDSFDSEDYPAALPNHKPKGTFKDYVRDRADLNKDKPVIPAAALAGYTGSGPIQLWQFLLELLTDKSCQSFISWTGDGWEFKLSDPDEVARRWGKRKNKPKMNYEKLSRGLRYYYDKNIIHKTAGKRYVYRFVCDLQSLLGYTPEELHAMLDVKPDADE
Assay: ETS1 binding intensity (PBM fluorescence), ETS1 alone (arbitrary fluorescence units); higher = stronger binding
Conditions: ETS1 concentration 1 nM; RUNX1 concentration 0 nM
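For RUNX1 binding intensity (PBM fluorescence) in presence of ETS1, normalised to RUNX1-only experiment in this document: Full-length recombinant human ETS1 or RUNX1 bound to double-stranded 36-bp genomic probes on microarrays, detected by protein-specific primary antibody and Alexa488 secondary, spot fluorescence as median of four replicate spots.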
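For RUNX1 binding intensity (PBM fluorescence), RUNX1 alone in this document: Full-length recombinant human RUNX1 bound to double-stranded 36-bp genomic probes on a high-density microarray, scored as Alexa488 fluorescence per spot via anti-RUNX1 antibody, median of four replicate spots.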

Sequence	ETS1 binding intensity
CACCTGCCTTGCTTCCTGCGGTGCAACCAGCGGGAG	444
CCAGAAAGCTCCTCCTTCCGCCACAACACGATCACT	538
GCCACGCAGTTCCCTTCCTGCGGCGTCCTCCACACC	561
TCCTAGCCATTTCCTATCCACCCTGTGGCTAATTTG	437
TAGAAAAGGAAGCAGGGTAGGTGTGGTATCTGGGTC	587
ATGACTCATTTCCTCACTCTCTACTCCCACAGAACC	606
GGGCTTCAGCGGATGAACAAGGTTACCACGGGGAGT	459
AAAGGGAAGTTGGCGGGAGTTCAAAACCACCGGGGC	347
GAAGCTCCCCAAACAGGATGTGGTTAGGGAGAGGGG	8040
CTATATCACATCCTTTCTCTGACCGCGCTGACTTCG	452
CCTGACTCTGGGTTTCCTCCCAGCCACAGACACCTG	459
TGCCCAGTACTTCCTCTTGTGGGGGAGCACAACTTG	569
GTTGCAGGAAACGATGGGTTTTGTGGTATGAACTGC	813
TAGGCCGGAAAGCACCACCGTCCTCCCGCAGGCCGC	455
TTACTTCTCAGGAAGCGCTGTGGGGCTGGGGTTGCT	676
TGTGAGAAGCCGGATCCTGTGGTGACCCAGTGGCCT	409
TGGCAGGATGCCGTTAAATATGTAACCACATGTCTC	500
GAACACGGAAACACTGAGCTTTTACTTTGACCACAC	572
TCGCATAGCCGGGAAGCGCGGTGGAGGTTGTTGGGG	428
CATCTACTGAGGAAGTGTAAGCCACAATAAGAAGCC	641

Target: RUNX1 (UniProt Q01196)
Sequence (Q01196 whole entry): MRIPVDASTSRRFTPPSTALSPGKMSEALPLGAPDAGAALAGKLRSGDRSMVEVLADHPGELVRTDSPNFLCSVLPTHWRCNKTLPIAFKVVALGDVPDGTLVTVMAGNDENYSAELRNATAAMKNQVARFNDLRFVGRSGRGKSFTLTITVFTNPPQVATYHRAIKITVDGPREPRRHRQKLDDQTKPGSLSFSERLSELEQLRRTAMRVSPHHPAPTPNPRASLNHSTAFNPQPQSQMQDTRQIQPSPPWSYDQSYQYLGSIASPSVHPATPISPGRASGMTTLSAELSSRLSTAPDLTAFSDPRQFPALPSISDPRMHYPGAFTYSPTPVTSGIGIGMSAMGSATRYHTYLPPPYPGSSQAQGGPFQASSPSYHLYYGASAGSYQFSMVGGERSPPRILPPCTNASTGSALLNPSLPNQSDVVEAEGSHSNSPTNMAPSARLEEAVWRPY
Assay: RUNX1 binding intensity (PBM fluorescence), RUNX1 alone (arbitrary fluorescence units); higher = stronger binding
Conditions: RUNX1 concentration 2 nM; ETS1 concentration 0 nM
Description: (§1)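 Cooperative gcPBM on 36-bp genomic probes with neighbouring ETS1 and RUNX1 sites. Recombinant human RUNX1 (2 nM) was incubated alone or with ETS1 (25 nM) and detected with anti-RUNX1 antibody plus Alexa488 secondary. Values are medians over 4 replicate spots; the RUNX1+ETS1 data were normalised to the RUNX1-only data. The probes sit in constant array flanks that are not printed.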

Sequence	RUNX1 binding intensity
TGGCATTCTCCTTCCTGTCTCCTAACCACAGCCCAC	2110
GGCTTCCGGCGGGGTACCCTCCTCTGTGGGCGGGGC	841
CCCCCACATCCTGTTTGGTTTGTGGGACACCTCAAC	849
AGGCCCCGCCCCTTCCGCCCACAGAGCCCGCCACTT	1100
TATGGGGCCGGAAGCCATTCACCACAAACACTGTGT	953
CCACGTAAAGGCGGAAGCGGTTGAGTGGACGCCATC	708
CTTTTCCATGCAGGAAGTGGTTTTTAGAGTGTAGAG	896
GGGGCGGCTTCCGGCGGCGTGACCTGACCGCAAGAG	2950
CTTGTTCTATTTCCTGTTTGTGGTGAGTGACTGTCT	1520

Target: T1, ETS1
Assay: ETS1 binding intensity (PBM fluorescence) in presence of RUNX1, normalised to ETS1-only experiment (arbitrary fluorescence units); higher = stronger binding
Conditions: ETS1 concentration 1 nM; RUNX1 concentration 25 nM

Sequence	ETS1 binding intensity
TCTGTTCTTCCTTTTCCTGTGCGGTGTGCCCCAAAC	722
TGGCATTCTCCTTCCTGTCTCCTAACCACAGCCCAC	2050
AGGCGGCAGGAAATGACCCCATCCCGCAGCCTGGGC	5190
ACCCAGGAGGCGGAAGTTGTGGTGAGCCGAGATCGC	11600
CTGGGCTCGCCAGGCGGAAGTGGTTGGAGACTGCGT	9090
CTCGTGCGTCACTTCCGCCCCGCAGACCCGCCCACT	2940
GGCTTCCGGCGGGGTACCCTCCTCTGTGGGCGGGGC	572
CCCCCACATCCTGTTTGGTTTGTGGGACACCTCAAC	2550
AGGCCCCGCCCCTTCCGCCCACAGAGCCCGCCACTT	1000
CTTTGCTGCAGGATGTTCTAACCACAAGCCCAGGAG	6670
GAGGACGCGGAAGTCCTTCTTGCGGGGCGGAGCTAG	840
AATCCAACACTTCCTCCTCCACCGCAGAAAGGCAAC	966
AGGGCATTTCCTTTGGGGCTGGTGGTCACGGACAAC	381
TATGGGGCCGGAAGCCATTCACCACAAACACTGTGT	9050
AAGGTGGAAAAAGGATGTGGTTCTAAGCTGGCTTCT	1120
CCACGTAAAGGCGGAAGCGGTTGAGTGGACGCCATC	4150
TGAAGTTGGTGTTTTCCGGGGGCGGTTTTTCCATTG	451
CTTTTCCATGCAGGAAGTGGTTTTTAGAGTGTAGAG	20100
GGGGCGGCTTCCGGCGGCGTGACCTGACCGCAAGAG	4920
CTTGTTCTATTTCCTGTTTGTGGTGAGTGACTGTCT	8610

Target: RUNX1 (UniProt Q01196)
Assay: RUNX1 binding intensity (PBM fluorescence) in presence of ETS1, normalised to RUNX1-only experiment (arbitrary fluorescence units); higher = stronger binding
Conditions: RUNX1 concentration 2 nM; ETS1 concentration 25 nM
Description: as §1

Sequence	RUNX1 binding intensity
TCTGTTCTTCCTTTTCCTGTGCGGTGTGCCCCAAAC	2810
TGGCATTCTCCTTCCTGTCTCCTAACCACAGCCCAC	4690
AGGCGGCAGGAAATGACCCCATCCCGCAGCCTGGGC	2040
ACCCAGGAGGCGGAAGTTGTGGTGAGCCGAGATCGC	3150
CTGGGCTCGCCAGGCGGAAGTGGTTGGAGACTGCGT	1510
CTCGTGCGTCACTTCCGCCCCGCAGACCCGCCCACT	2420
GGCTTCCGGCGGGGTACCCTCCTCTGTGGGCGGGGC	1750
CCCCCACATCCTGTTTGGTTTGTGGGACACCTCAAC	4080
AGGCCCCGCCCCTTCCGCCCACAGAGCCCGCCACTT	1730
CTTTGCTGCAGGATGTTCTAACCACAAGCCCAGGAG	7310
GAGGACGCGGAAGTCCTTCTTGCGGGGCGGAGCTAG	890
AATCCAACACTTCCTCCTCCACCGCAGAAAGGCAAC	2670
AGGGCATTTCCTTTGGGGCTGGTGGTCACGGACAAC	1430
TATGGGGCCGGAAGCCATTCACCACAAACACTGTGT	3610
AAGGTGGAAAAAGGATGTGGTTCTAAGCTGGCTTCT	1020
CCACGTAAAGGCGGAAGCGGTTGAGTGGACGCCATC	1640
TGAAGTTGGTGTTTTCCGGGGGCGGTTTTTCCATTG	969
CTTTTCCATGCAGGAAGTGGTTTTTAGAGTGTAGAG	2920
GGGGCGGCTTCCGGCGGCGTGACCTGACCGCAAGAG	9110
CTTGTTCTATTTCCTGTTTGTGGTGAGTGACTGTCT	3140
